Data published in PubChem BioAssay (EPA / NIEHS).
Results filed as inconclusive are left out. Calls of active or inactive are those of the source. The calls were made as follows, unless noted: active = hit-call score of the fitted dose curve at least 0.9, where 1 is the maximum; inactive = score below 0.9.

Tests used:
[1] = target: CCAAT/enhancer-binding protein beta (Homo sapiens) (UniProt P17676); assay: ATG_C_EBP_CIS: Attagene CIS-FACTORIAL HepG2 Assay for human CCAAT/Enhancer Binding Protein (C/EBP) beta (AID 2282927); details: HepG2 Attagene cis-factorial transcription factor reporter; actives raise or lower the signal
Outline: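 HepG2, transient MRTU transfection, 24 h treatment. RT-PCR plus CE fluorescence; DMSO negative control, bidirectional fit.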

[2] = ATG_CMV_CIS: Attagene CIS-FACTORIAL HepG2 Assay for human CMV (Internal Marker) (AID 2282928); details: HepG2 CMV promoter reporter, transcription factor profiling; actives raise or lower the signal;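 also: endpoint acts as a background internal control marker rather than a target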
Outline: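 Bidirectional fits against DMSO are applied to reporter mRNA, read by RT-PCR with capillary electrophoresis, from HepG2 cells exposed 24 h. The endpoint serves as an internal CMV background marker within the cis-factorial reporter panel.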

[3] = target: Hypoxia-inducible factor 1-alpha (Homo sapiens) (UniProt Q16665); assay: ATG_HIF1a_CIS: Attagene CIS-FACTORIAL HepG2 Assay for human Hypoxia Inducible Factor 1 (HIF1A) (AID 2282951); details: HepG2 Attagene cis-factorial HIF1a reporter transcription; actives raise or lower the signal
Outline: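 Activity is fitted in both directions relative to DMSO. Reporter transcripts are read by RT-PCR, fluorescent primer extension and capillary electrophoresis after 24 h chemical treatment. The cells are HepG2 carrying transiently transfected cis-element-driven reporter units responding to endogenous factors.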

[4] = target: Hepatocyte nuclear factor 6 (Homo sapiens) (UniProt Q9UBC0); assay: ATG_HNF6_CIS: Attagene CIS-FACTORIAL HepG2 Assay for human Hepatocyte Nuclear Factor 6 (HNF6) (AID 2282952); details: HepG2 Attagene cis-factorial HNF6 reporter transcription; actives raise or lower the signal
Outline: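 Activity values derive from bidirectional fitting against DMSO of reporter mRNA levels, measured by capillary electrophoresis of labelled RT-PCR products from HepG2 cells exposed 24 h.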

[5] = target: Heat shock factor protein 1 (Homo sapiens) (UniProt Q00613); assay: ATG_HSE_CIS: Attagene CIS-FACTORIAL HepG2 Assay for human Heat Shock Transcription Factor 1 (HSE) (AID 2282953); details: HepG2 HSE cis-reporter, Attagene RNA transcription; actives raise or lower the signal
Outline: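 Endogenous transcription factor activity in transiently transfected HepG2, read as reporter mRNA by RT-PCR with fluorescent capillary electrophoresis after 24 h. Gain or loss of signal fitted versus DMSO baseline.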

[6] = ATG_RORE_CIS: Attagene CIS-FACTORIAL HepG2 Assay for human RAR-related Orphan Receptor Element (RORE) (AID 2282959); details: HepG2 Attagene cis-factorial RORE reporter, mRNA; actives raise or lower the signal
Outline: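 RORE reporter transcripts reflecting endogenous factor activity were read after 24 h compound exposure of transfected HepG2 cells, using reverse transcription, PCR, fluorescent labelling and capillary electrophoresis sizing. Gain or loss fitted against DMSO.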

[7] = ATG_TA_CIS: Attagene CIS-FACTORIAL HepG2 Assay for human TA Basal Promoter (AID 2282964); details: HepG2 Attagene CIS-factorial TA basal promoter reporter; actives raise or lower the signal
Outline: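 Background-control readout: TA basal promoter reporter mRNA, fitted in both directions relative to DMSO. Measured by RT-PCR and capillary electrophoresis 24 hours after treating HepG2 human liver cells transiently carrying multiplexed cis-regulated reporter constructs.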

[8] = ATG_TCF_b_cat_CIS: Attagene CIS-FACTORIAL HepG2 Assay for human T-Cell-Factor with beta-catenin (TCF/b-cat) (AID 2282965); details: HepG2 TCF/beta-catenin cis-reporter transcription, actives raise or lower the signal
Outline: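 Cells of the HepG2 line carry transiently transfected reporter units whose promoters respond to endogenous factors. Twenty-four hours post-dosing, reporter mRNA induction is measured by fluorescent RT-PCR and capillary electrophoresis, with DMSO as baseline.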

[9] = ATG_TAL_CIS: Attagene CIS-FACTORIAL HepG2 Assay for human TAL Basal Promoter (AID 2282966); details: HepG2 Attagene cis-factorial TAL promoter reporter; actives raise or lower the signal;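 also: background control endpoint measuring basal TAL promoter reporter mRNA not a specific factor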
Outline: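 Transiently transfected HepG2 (cis-regulated reporter units), 24 h treatment, mRNA read by fluorescent CE after RT-PCR; bidirectional fit, DMSO baseline.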

[10] = ATG_TGFb_CIS: Attagene CIS-FACTORIAL HepG2 Assay for human Transforming Growth Factor (TGF) (AID 2282967); details: HepG2 Attagene CIS TGFb reporter, mRNA transcription; actives raise or lower the signal
Outline: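 Endogenous TGFB1-linked transcription factor activity read as reporter mRNA via RT-PCR and capillary electrophoresis, 24 h after dosing transiently transfected HepG2 cells. Gain or loss of signal fitted relative to DMSO.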

[11] = ATG_VDRE_CIS: Attagene CIS-FACTORIAL HepG2 Assay for human Vitamin D Receptor Element (VDRE) (AID 2282968); details: HepG2 VDRE cis-reporter transcription, actives raise or lower the signal
Outline: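 Transient MRTU transfection of HepG2, 24 h compound exposure. Readout: reporter transcripts via RT-PCR and capillary electrophoresis, fluorescence. Bidirectional fit vs DMSO.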

[12] = ATG_M_32_TRANS: Attagene TRANS-FACTORIAL HepG2 Assay for M32 Transcription Factor (Internal Marker) (AID 2282984; active = hit-call score of the fitted dose curve at least 0.9, where 1 is the maximum;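 also: transcript level of a background control reporter unit measured by RT-PCR and capillary electrophoresis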); details: HepG2 Attagene TRANS M32 internal marker reporter
Outline: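 Read-out: fluorescent reporter cDNA fragments resolved by capillary electrophoresis after RT-PCR of total RNA. Transfected HepG2 cells were exposed to chemical for 24 h. Activity scored in the positive direction relative to DMSO.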

[13] = target: Transcriptional activator Myb (Homo sapiens) (UniProt P10242); assay: ATG_Myb_CIS: Attagene CIS-FACTORIAL HepG2 Assay for human Myeloblastosis (Myb) Proto-Oncogene Transcription Factor (AID 2282986); details: HepG2 Attagene CIS-FACTORIAL Myb reporter transcription; actives raise or lower the signal
Outline: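 Reporter mRNA is quantified by RT-PCR and capillary electrophoresis 24 h after dosing HepG2 cells transfected with cis-regulated reporter units, which track endogenous transcription factor activity. Gain and loss of signal are fitted versus DMSO baseline.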

[14] = target: Myc proto-oncogene protein (Homo sapiens) (UniProt P01106); assay: ATG_Myc_CIS: Attagene CIS-FACTORIAL HepG2 Assay for human Myelocytomatosis (Myc) Proto-Oncogene Transcription Factor (AID 2282990); details: HepG2, Attagene cis-reporter transcription factor activity; actives raise or lower the signal
Outline: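 Fluorescence intensity of reporter-specific cDNA fragments, separated by capillary electrophoresis, gives the signal. Transfected HepG2 cells carrying cis-promoter reporter constructs are incubated with compound for 24 h; DMSO serves as baseline.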

[15] = ATG_NF_kB_CIS: Attagene CIS-FACTORIAL HepG2 Assay for human Nuclear Factor Kappa B (NF-kB) (AID 2282991); details: HepG2 Attagene cis-factorial NF-kB reporter mRNA; actives raise or lower the signal
Outline: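 Readout is reporter transcript level, gain or loss versus DMSO, measured 24 h post-dose via RT-PCR, fluorescent labelling and capillary electrophoresis. Human HepG2 liver cells carried transiently transfected CIS reporter constructs reflecting endogenous factors.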

[16] = ATG_NRF2_ARE_CIS: Attagene CIS-FACTORIAL HepG2 Assay for human Nuclear Factor Erythroid 2 Related Factor 2 (NFR2) response to Antioxidant Response Elements (ARE) (AID 2282992); details: HepG2 Attagene ARE/NRF2 reporter, transcription factor activity; actives raise or lower the signal
Outline: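 Endogenous transcription factor activity read out as reporter transcript levels (RT-PCR plus capillary electrophoresis, fluorescence) in transiently transfected HepG2 cells. Measured at 24 h after dosing; gain or loss of signal fitted versus DMSO.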

[17] = ATG_Oct_MLP_CIS: Attagene CIS-FACTORIAL HepG2 Assay for human Octamer-Binding Transcription Factor (Oct) (AID 2282993); details: HepG2 Attagene cis-factorial Oct reporter, mRNA; actives raise or lower the signal
Outline: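 Readout is reporter transcript level from RT-PCR with fluorescent primer extension and capillary electrophoresis, fitted in both directions against DMSO. Transfected HepG2 reporter units report endogenous factor activity after 24 h dosing.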

[18] = target: Cellular tumor antigen p53 (Homo sapiens) (UniProt P04637); assay: ATG_p53_CIS: Attagene CIS-FACTORIAL HepG2 Assay for human p53 Transcription Factor (AID 2282994); details: HepG2 p53 cis-element reporter, Attagene mRNA; actives raise or lower the signal
Outline: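 Endogenous p53 activity read in transiently transfected HepG2 from a cis-element-driven reporter transcript after 24 h exposure. RNA reverse-transcribed, PCR-amplified, fluorescently labelled and sized by capillary electrophoresis; gain or loss fitted against DMSO baseline.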

[19] = target: Aryl hydrocarbon receptor (Homo sapiens) (UniProt P35869); assay: ATG_Ahr_CIS: Attagene CIS-FACTORIAL HepG2 Assay for human Aryl Hydrocarbon Receptor (Ahr) (AID 2282930); details: HepG2 AhR cis-factorial reporter transcription; actives raise or lower the signal
Outline: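 Endogenous factor activity is tracked through cis-promoter reporter units transfected into HepG2 cells. Transcript levels at 24 h are read by fluorescent RT-PCR and capillary electrophoresis, with activity in either direction scored relative to DMSO.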

[20] = ATG_XTT_Cytotoxicity: Cytotoxicity Assessment in the Attagene TRANS-FACTORIAL HepG2 Assay (AID 2283584; active = hit-call score of the fitted dose curve at least 0.9, where 1 is the maximum)
Outline: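 HepG2 human liver cells, transiently transfected with multiple GAL4-UAS reporter units, were dosed and read at 24 h by XTT as cell number. Loss of signal was fitted relative to DMSO negative control baseline.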

Measured: AC50

Aryl hydrocarbon receptor (Homo sapiens), sequence (P35869 whole entry, looked up): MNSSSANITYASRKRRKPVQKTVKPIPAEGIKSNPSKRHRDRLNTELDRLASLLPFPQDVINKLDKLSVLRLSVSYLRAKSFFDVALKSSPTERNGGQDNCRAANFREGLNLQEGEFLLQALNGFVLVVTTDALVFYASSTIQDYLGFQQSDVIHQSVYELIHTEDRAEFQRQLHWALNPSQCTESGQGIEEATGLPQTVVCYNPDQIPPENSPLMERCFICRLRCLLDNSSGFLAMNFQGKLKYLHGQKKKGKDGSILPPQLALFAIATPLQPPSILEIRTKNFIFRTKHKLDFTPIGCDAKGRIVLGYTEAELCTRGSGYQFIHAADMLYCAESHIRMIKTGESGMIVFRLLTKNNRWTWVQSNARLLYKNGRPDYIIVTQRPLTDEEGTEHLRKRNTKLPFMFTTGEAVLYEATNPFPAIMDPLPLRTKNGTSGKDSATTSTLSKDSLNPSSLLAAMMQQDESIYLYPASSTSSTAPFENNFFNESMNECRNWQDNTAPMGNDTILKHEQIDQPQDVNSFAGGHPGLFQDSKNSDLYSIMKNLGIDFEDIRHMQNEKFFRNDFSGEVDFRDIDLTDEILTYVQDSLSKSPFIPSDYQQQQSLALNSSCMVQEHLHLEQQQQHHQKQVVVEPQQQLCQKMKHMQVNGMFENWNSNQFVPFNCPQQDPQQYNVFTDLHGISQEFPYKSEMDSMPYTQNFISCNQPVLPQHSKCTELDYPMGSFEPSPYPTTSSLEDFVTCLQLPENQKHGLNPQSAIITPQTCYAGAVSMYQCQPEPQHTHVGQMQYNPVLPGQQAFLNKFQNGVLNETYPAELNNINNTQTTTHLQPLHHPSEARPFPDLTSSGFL
Cellular tumor antigen p53 (Homo sapiens), sequence (P04637 whole entry, looked up): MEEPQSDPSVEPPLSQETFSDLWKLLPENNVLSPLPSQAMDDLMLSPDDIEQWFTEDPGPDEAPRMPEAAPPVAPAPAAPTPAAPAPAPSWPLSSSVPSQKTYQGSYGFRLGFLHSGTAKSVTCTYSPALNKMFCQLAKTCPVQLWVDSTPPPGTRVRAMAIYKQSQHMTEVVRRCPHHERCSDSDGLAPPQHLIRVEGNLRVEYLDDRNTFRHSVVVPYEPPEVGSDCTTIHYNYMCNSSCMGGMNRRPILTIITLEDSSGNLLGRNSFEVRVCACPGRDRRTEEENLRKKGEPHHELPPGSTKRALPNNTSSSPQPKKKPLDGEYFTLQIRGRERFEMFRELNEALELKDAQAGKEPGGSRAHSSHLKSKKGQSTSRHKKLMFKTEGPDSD
CCAAT/enhancer-binding protein beta (Homo sapiens), sequence (P17676 whole entry, looked up): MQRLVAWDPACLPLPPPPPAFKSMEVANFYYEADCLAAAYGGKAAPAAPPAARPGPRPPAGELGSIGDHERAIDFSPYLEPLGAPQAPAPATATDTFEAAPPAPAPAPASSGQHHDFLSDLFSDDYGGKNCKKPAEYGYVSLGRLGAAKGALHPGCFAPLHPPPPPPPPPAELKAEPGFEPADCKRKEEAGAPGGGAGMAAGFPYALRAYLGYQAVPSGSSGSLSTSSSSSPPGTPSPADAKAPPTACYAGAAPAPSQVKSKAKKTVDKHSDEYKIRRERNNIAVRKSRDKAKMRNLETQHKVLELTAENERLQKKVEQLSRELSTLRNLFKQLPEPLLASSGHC
Transcriptional activator Myb (Homo sapiens), sequence (P10242 whole entry, looked up): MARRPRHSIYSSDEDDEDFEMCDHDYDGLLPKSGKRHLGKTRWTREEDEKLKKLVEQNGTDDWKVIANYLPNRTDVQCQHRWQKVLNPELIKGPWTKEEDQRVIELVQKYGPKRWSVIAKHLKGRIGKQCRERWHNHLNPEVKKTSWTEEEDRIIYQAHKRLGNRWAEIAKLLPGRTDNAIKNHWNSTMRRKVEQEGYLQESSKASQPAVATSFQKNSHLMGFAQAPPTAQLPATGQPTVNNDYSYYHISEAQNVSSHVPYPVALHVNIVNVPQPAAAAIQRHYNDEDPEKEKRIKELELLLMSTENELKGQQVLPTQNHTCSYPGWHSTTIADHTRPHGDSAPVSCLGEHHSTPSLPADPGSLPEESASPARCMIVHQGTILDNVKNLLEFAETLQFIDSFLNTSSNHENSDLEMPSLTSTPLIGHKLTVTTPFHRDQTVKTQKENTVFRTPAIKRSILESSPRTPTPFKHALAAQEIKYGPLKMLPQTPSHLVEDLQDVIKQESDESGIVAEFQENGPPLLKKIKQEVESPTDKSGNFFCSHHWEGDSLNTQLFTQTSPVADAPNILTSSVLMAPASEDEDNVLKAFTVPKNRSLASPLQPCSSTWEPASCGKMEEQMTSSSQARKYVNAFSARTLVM
Hepatocyte nuclear factor 6 (Homo sapiens), sequence (Q9UBC0 whole entry, looked up): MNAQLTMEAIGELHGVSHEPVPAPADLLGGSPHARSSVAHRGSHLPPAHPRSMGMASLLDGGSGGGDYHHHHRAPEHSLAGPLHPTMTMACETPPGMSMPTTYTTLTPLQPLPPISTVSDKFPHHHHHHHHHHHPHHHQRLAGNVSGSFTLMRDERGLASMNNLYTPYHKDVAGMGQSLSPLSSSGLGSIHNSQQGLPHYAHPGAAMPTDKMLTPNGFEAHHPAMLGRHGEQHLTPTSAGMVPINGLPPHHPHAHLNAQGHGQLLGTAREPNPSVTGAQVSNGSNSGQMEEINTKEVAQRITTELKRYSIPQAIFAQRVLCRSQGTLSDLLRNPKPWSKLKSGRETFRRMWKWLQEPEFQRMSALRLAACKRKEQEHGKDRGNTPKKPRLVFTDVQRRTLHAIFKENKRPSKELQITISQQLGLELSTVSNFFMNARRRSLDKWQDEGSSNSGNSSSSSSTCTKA
Myc proto-oncogene protein (Homo sapiens), sequence (P01106 whole entry, looked up, the tested form may be a part): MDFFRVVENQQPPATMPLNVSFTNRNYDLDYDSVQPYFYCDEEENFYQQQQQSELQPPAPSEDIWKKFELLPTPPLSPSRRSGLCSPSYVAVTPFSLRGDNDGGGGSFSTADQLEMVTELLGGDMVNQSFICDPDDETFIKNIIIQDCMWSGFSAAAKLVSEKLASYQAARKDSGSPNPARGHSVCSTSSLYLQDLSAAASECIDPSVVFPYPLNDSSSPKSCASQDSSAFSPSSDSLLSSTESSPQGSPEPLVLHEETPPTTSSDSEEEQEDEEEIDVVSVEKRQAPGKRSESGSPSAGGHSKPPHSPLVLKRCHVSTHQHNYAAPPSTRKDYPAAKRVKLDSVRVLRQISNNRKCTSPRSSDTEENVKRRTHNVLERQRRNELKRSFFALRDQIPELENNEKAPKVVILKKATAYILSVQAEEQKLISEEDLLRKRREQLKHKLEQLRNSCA
Hypoxia-inducible factor 1-alpha (Homo sapiens), sequence (Q16665 whole entry, looked up): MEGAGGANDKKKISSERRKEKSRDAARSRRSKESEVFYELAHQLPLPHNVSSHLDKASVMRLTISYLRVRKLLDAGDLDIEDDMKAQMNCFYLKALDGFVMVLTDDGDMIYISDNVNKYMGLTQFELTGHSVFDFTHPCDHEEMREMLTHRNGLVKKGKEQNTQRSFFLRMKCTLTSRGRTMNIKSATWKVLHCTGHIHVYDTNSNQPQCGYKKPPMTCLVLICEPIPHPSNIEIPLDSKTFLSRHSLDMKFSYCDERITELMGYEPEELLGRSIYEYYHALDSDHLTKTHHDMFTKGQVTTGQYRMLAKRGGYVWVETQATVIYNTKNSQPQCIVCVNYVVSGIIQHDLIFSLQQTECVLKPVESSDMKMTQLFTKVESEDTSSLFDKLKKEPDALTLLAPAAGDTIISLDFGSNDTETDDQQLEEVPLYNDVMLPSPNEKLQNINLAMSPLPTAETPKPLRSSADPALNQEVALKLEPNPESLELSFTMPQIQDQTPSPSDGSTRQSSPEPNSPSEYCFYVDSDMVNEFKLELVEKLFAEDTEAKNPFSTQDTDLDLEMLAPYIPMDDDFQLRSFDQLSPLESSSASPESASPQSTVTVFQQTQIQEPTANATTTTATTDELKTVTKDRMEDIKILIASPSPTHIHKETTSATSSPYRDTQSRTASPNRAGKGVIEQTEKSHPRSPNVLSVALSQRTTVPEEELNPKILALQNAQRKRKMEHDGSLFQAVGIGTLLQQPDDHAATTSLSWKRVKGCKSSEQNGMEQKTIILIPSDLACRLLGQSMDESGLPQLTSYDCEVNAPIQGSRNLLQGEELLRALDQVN
Heat shock factor protein 1 (Homo sapiens), sequence (Q00613 whole entry, looked up): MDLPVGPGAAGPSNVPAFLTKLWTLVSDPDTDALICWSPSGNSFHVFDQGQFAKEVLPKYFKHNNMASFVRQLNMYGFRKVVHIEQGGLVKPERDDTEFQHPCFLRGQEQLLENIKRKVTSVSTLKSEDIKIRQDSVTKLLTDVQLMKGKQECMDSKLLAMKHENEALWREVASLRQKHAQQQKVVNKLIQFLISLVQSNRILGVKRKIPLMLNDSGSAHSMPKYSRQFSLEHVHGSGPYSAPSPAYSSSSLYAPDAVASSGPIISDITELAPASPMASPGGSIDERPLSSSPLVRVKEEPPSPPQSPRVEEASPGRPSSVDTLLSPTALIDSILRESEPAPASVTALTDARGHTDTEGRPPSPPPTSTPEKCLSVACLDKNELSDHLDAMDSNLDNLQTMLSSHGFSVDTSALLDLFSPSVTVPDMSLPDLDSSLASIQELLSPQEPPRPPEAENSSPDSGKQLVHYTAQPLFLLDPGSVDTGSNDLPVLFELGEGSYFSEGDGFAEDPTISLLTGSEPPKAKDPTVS

COc1cc(OC)c(OC)cc1C=O
inactive: [1] | [2] | [3] | [4] | [5] | [6] | [7] | [8] | [9] | [10] | [11] | [12] | [13] | [14] | [15] | [16] | [17] | [18]

CCCOC(=O)c1ccccc1C(=O)OCCC
inactive: [1] | [19] | [3] | [4] | [5] | [6] | [7] | [8] | [9] | [10] | [12] | [13] | [14] | [15] | [16] | [17] | [18] | [20]

N#CCCCl
inactive: [1] | [2] | [3] | [4] | [5] | [6] | [7] | [8] | [9] | [10] | [11] | [13] | [14] | [15] | [16] | [17] | [18] | [20]

COCC(=O)N(c1c(C)cccc1C)N1CCOC1=O
active: [11] 65.9 µM
inactive: [1] | [3] | [4] | [5] | [6] | [7] | [8] | [9] | [10] | [12] | [13] | [14] | [15] | [16] | [17] | [18]

CN(C)CCC#N
inactive: [1] | [3] | [4] | [5] | [6] | [7] | [8] | [9] | [10] | [11] | [12] | [13] | [14] | [15] | [16] | [17] | [18] | [20]

CC(C)C(=O)Cl
inactive: [1] | [19] | [3] | [4] | [5] | [7] | [8] | [9] | [10] | [11] | [12] | [13] | [14] | [15] | [16] | [17] | [18] | [20]

O=C(NC(=O)c1c(F)cccc1F)Nc1ccc(Oc2ccc(C(F)(F)F)cc2Cl)cc1F
active: [2] 4.11 µM | [19] 8.23 µM | [16] 34.5 µM
inactive: [3] | [4] | [5] | [6] | [7] | [8] | [9] | [10] | [11] | [13] | [14] | [15] | [17] | [18] | [20]

C=CCO
inactive: [1] | [19] | [3] | [4] | [7] | [8] | [9] | [10] | [12] | [13] | [14] | [15] | [16] | [17] | [18] | [20]
